According to PubChem BioAssay AID1159580 (chemical genetic matrix, 2015):
In all, about 5,500 compounds went through this assay and about 2,000 (36%) were called active. Not shown: some 18% with an inconclusive outcome. Rule as the data show it: active = normalized growth mostly below about 0.91 (no sharp cut-off); inconclusive = no clear call, values can overlap the other calls; inactive = mostly above about 0.92. Some of the results follow.

Assay: chemical genetic growth profiling, strain panel (AID 1159580);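 also: tested at 20 µM; growth read once vehicle control cultures reached saturation at 30 °C; 1 = growth at the plate median or of vehicle wells; lower values mean less growth of the strain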
Details: growth OD

Measured: normalized growth

CCN(CC)c1ccc(NC(=O)c2c(F)cccc2F)c(N(CC)CC)n1
active: S. cerevisiae deletion strains, locus YMR307W, strain GAS1, stronger effect = lower value 0.574
inactive: S. cerevisiae deletion strains, locus YAL013W, strain DEP1, stronger effect = lower value 0.986 | S. cerevisiae deletion strains, locus YBR229C, strain ROT2, stronger effect = lower value 0.98 | S. cerevisiae deletion strains, locus YDL101C, strain DUN1, stronger effect = lower value 0.955 | S. cerevisiae deletion strains, locus YDL134C, strain PPH21, stronger effect = lower value 0.993 | S. cerevisiae deletion strains, locus YDR150W, strain NUM1, stronger effect = lower value 0.99 | S. cerevisiae deletion strains, locus YEL061C, strain CIN8, stronger effect = lower value 0.964 | S. cerevisiae deletion strains, locus YGR078C, strain PAC10, stronger effect = lower value 0.98 | S. cerevisiae deletion strains, locus YHR030C, strain SLT2, stronger effect = lower value 0.698 | S. cerevisiae deletion strains, locus YHR087W, strain rtc3, stronger effect = lower value 0.952 | S. cerevisiae deletion strains, locus YJR043C, strain POL32, stronger effect = lower value 0.99 | S. cerevisiae deletion strains, locus YJR075W, strain HOC1, stronger effect = lower value 0.954 | S. cerevisiae deletion strains, locus YLR039C, strain RIC1, stronger effect = lower value 0.815 | S. cerevisiae deletion strains, locus YLR058C, strain SHM2 (second series), stronger effect = lower value 1 | S. cerevisiae deletion strains, locus YLR085C, strain ARP6, stronger effect = lower value 0.91 | S. cerevisiae deletion strains, locus YLR262C, strain YPT6, stronger effect = lower value 0.863 | S. cerevisiae deletion strains, locus YML094W, strain GIM5, stronger effect = lower value 0.953 | S. cerevisiae deletion strains, locus YMR219W, strain ESC1, stronger effect = lower value 0.997 | S. cerevisiae deletion strains, locus YMR263W, strain SAP30, stronger effect = lower value 1 | S. cerevisiae deletion strains, locus YNL153C, strain GIM3, stronger effect = lower value 0.991 | S. cerevisiae deletion strains, locus YNL298W, strain CLA4 (second series), stronger effect = lower value 0.935 | S. cerevisiae deletion strains, locus YNL322C, strain KRE1, stronger effect = lower value 0.987 | S. cerevisiae deletion strains, locus YNR030W, strain Alg12, stronger effect = lower value 0.942 | S. cerevisiae deletion strains, locus YPL055C, strain LGE1, stronger effect = lower value 0.963 | S. cerevisiae deletion strains, locus YPL241C, strain CIN2, stronger effect = lower value 1.05 | S. cerevisiae deletion strains, locus YPR135W, strain CTF4, stronger effect = lower value 0.8 | S. cerevisiae strains, strain wild type, stronger effect = lower value 0.988
